Experiment [1] deals with Nuclear receptor coactivator 1 (Homo sapiens) (UniProt Q15788). The experiment in a line: NCOA1 GAL4-fusion reporter inhibition – cell-based, luminescence, quadruplicate, confirmation (AID 588820).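 Note: 0% = DMSO wells and 100% = gossypol 36 µM treated wells.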 The following applies: HEK293 GAL4-SRC1 luciferase reporter, at 3.6 µM, hits give high values. In general terms: A reporter such as luciferase makes a cellular process visible.
A short description of experiment [2]: repression of VP16-driven luciferase reporter – cell-based, luminescence, high throughput, counter-screen for SRC1 inhibitor project (AID 588824; in the data active = inhibition above about 25%). Conditions: cell-based VP16 transactivation luciferase luminescence; at 3.6 µM; hits give high values.

A number with no mark means an inactive call. Calls of active or inactive are those of the source.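 Rule for the calls, unless noted: active = mean inhibition above 46.68%, the untreated control wells mean plus 3 SD; inactive = the rest.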

Sequence of Nuclear receptor coactivator 1 (Homo sapiens) (Q15788 whole entry, looked up, the tested form may be a part): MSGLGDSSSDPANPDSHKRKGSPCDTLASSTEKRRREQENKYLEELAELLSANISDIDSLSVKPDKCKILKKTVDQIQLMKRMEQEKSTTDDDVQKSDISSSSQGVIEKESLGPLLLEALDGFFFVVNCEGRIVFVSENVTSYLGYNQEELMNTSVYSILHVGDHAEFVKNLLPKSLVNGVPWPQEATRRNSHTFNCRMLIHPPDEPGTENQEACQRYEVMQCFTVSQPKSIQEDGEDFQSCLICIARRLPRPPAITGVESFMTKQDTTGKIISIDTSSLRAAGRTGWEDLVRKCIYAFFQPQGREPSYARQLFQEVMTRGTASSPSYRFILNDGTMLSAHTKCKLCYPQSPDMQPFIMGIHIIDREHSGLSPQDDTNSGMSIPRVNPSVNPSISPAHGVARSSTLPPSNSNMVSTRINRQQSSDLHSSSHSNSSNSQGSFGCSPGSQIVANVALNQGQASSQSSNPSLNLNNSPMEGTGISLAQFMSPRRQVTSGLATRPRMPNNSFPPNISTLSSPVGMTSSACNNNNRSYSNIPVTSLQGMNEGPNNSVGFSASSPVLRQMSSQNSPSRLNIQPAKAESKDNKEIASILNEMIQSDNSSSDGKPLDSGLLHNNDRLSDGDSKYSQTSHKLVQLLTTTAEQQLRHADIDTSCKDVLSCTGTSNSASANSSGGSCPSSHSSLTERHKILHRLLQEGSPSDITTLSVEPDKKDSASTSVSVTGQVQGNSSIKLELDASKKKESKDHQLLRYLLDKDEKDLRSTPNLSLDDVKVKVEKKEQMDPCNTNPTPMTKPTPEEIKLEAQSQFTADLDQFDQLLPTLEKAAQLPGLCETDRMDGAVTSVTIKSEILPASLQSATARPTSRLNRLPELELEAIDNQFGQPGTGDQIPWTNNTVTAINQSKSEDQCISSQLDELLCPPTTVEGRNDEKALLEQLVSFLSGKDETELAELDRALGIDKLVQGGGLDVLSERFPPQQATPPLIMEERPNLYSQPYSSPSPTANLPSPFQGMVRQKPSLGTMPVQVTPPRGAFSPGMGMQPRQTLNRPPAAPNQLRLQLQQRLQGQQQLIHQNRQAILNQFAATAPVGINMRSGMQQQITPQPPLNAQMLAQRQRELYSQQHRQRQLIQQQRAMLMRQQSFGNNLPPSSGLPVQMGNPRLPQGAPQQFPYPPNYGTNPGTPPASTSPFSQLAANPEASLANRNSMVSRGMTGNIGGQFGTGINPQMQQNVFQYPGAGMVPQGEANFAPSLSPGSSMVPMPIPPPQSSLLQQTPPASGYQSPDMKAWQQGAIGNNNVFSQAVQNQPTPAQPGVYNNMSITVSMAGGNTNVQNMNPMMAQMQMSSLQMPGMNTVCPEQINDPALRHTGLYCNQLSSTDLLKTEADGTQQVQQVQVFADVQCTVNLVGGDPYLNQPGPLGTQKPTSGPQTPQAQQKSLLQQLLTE

Consider `CCN(CC)S(=O)(=O)c1ccc(N2CCOCC2)c(NC(=O)c2cc(-c3ccccn3)nc3ccccc23)c1`, for which the inhibition – broadly, the relative decrease from the control value, in per cent – in experiment [1] is -32%; in experiment [2] it was -1.24%.
Take `Cc1ccn(CC(=O)N/N=C/c2cc([N+](=O)[O-])ccc2O)n1`: the inhibition in experiment [1] is 7.62%; in experiment [2], 9.09%.
The matching figures for `CCOC(=O)c1cc(C#N)c(SCC(=O)OC)[nH]c1=O`: 1.73% and -9.78%.
Taken in the same sequence, the figures for `CC(OC(=O)CSCC(=O)Nc1ccc(Cl)cc1)C(=O)N(C)Cc1ccccc1` (centres undefined) were -7.38% and 1.96%.
Taken in the same sequence, the figures for `CNC(=O)CCCN1C(=O)c2ccccc2Sc2ncccc21` were -2.17% and -3.21%.
`CN1CCN(CCC(=O)N/N=C/c2cc3c(cc2[N+](=O)[O-])OCO3)CC1`: the inhibition in experiment [1] is -2.3%; in experiment [2] it was -2.21%.
Take `COc1ccccc1CCC(=O)Nc1cccc(S(=O)(=O)N2CCCCCC2)c1`: the inhibition was -1.96% in experiment [1] and -7.85% in experiment [2].
Taken in the same sequence, the figures for `COc1cc(NC(=O)c2cccc3c(-c4cccnc4)coc23)cc(OC)c1OC` were -19.1% and 28.3% (active).
The matching figures for `Cc1cc[n+](CC(=O)Nc2cccc(C)c2)cc1`: -8.15% and 1.99%.
The matching figures for `CCOc1ccc(OCCC(=O)OCC(=O)NNC(=O)c2ccccc2)cc1`: -5.67% and -3.09%.
With `CCOc1ccc(NC(=S)N2CCC(NC(=O)c3ccco3)CC2)cc1`, the inhibition in experiment [1] was -7.01%; in experiment [2], -4.78%.
Taken in the same sequence, the figures for `O=C(COC(=O)c1c(Cl)cccc1Cl)Nc1cc(Cl)ccc1Oc1ccccc1` were -14.1% and 4.43%.
The matching figures for `O=c1[nH]c(CSc2nc3ccccc3o2)nc2c1cnn2-c1ccccc1`: -22.6% and 4.42%.
As to `COc1ccc(C(=O)Oc2ccc(/C=N/NC(=O)c3ccccc3OC)cc2[N+](=O)[O-])cc1`, the inhibition in experiment [1] is -11.5%; in experiment [2], -0.66%.
Taken in the same sequence, the figures for `COc1ccc(Cc2nnc(NC(=O)c3cc(OC)c(OC)c(OC)c3)s2)cc1OC` were -22.8% and -17.4%.
The matching figures for `O=C(Nc1nc(-c2ccccn2)cs1)c1cccc(S(=O)(=O)N2CCOCC2)c1`: 25% and 20%.
The matching figures for `COc1ccc(C(=O)Nc2ccc(N3CCCCCC3)cc2)cc1S(=O)(=O)N1CCOCC1`: -2.46% and 18.2%.
As to `CCNc1nc2c(c(=O)n(C)c(=O)n2C)n1Cc1ccc(Cl)cc1`, the inhibition was -0.87% in experiment [1] and 23.4% in experiment [2].
Taken in the same sequence, the figures for `O=S(=O)(Nc1ccc2c(c1)OCCO2)c1cccs1` were 1.12% and -9.45%.
The matching figures for `CCNc1nc(NCC)n2c(SCC(=O)Nc3ccccc3C(F)(F)F)nnc2n1`: -4.19% and -1.57%.
The matching figures for `NC(=O)c1ccc(N2CCN(S(=O)(=O)c3ccccc3)CC2)c([N+](=O)[O-])c1`: -20.8% and 31.9% (active).
On to `COc1ccc(S(=O)(=O)N(C)c2ccc(C(=O)Nc3cccnc3)cc2)cc1OC`, for which the inhibition in experiment [1] was 14.3%; in experiment [2], 17.4%.
The matching figures for `COc1cc(C=C2CCCC(=Cc3ccc(OCC4CO4)c(OC)c3)C2=O)ccc1OCC1CO1` (centres undefined): -119% and 9.37%.
Taken in the same sequence, the figures for `COc1cccc(/C=N/NC(=O)CSc2ccccc2C)c1O` were -0.52% and 6.05%.
Taken in the same sequence, the figures for `O=C(CNC(=O)Cc1ccccc1)N=Nc1c(O)n(Cc2ccc3c(c2)OCO3)c2ccccc12` were 3.52% and 3.04%.
For `COC(=O)c1cc2ccccn2c2c(C(=O)OC)c(C(=O)OC)cc1-2`, the inhibition is -58.3% in experiment [1] and -27.2% in experiment [2].
The matching figures for `Cc1nc2ccccn2c1-c1ccnc(=S)[nH]1`: 31.1% and 11.1%.
Taken in the same sequence, the figures for `CC1=C(C(=O)OC2CCCCC2)C(c2ccc(C)o2)C2=C(CC(C)(C)CC2=O)N1` (centres undefined) were -5.08% and 4.47%.
The matching figures for `CCOC(=O)c1c(CN(CC)CC)n(C)c2cc(Br)c(O)cc12`: 6.72% and 2.67%.
For `NS(=O)(=O)c1ccc(Nc2nc(-c3cccnc3)cs2)cc1`, the inhibition in experiment [1] is 15.8%; in experiment [2], 11.7%.
The matching figures for `Cc1c(C(=O)N2CCN(Cc3ccc4c(c3)OCO4)CC2)sc2ncnc(N3CCN(c4ccccc4F)CC3)c12`: -22.2% and 18.3%.
Turning to `COc1ccccc1NS(=O)(=O)c1cc(NC(=O)C(C)(C)C)ccc1N1CCOCC1`, the inhibition in experiment [1] was -45.2%; in experiment [2], -32.5%.

The values above are taken from PubChem BioAssay.
